According to PubChem BioAssay (NCI):
This is part of a sample that, as a whole, favours compounds with a hit. Of some 83,000 tested, about 20% had one in any assay.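 Values shown are percent growth following 48 h exposure of cells in 96-well plates to a single concentration of compound; below 10 was considered active.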 Activity calls are given as the source filed them.

System: MDA-MB-468 breast
Assay: NCI-60 one-dose screen, 48 h (100 = growth as untreated, 0 = no growth, -100 = all killed)
Settings: 10 µM unless noted

SMILES | growth
CC12CCC3C(CCC4CC(=O)/C(=C\O)CC43C)C1CCC(=O)O2 (stereo not given) | 108% (inactive)
COc1ccc(/C(C)=N/NC(=O)CSc2nc3ccccc3c(=O)n2CCc2ccc(S(N)(=O)=O)cc2)cc1 | 33.8% (inactive)
COc1cc(/C=C2\C(=O)Nc3ccc(N(C)C)cc32)cc(OC)c1OC | -2.28% (active)
Cc1nc(NC(=S)Nc2ccc(F)cc2)sc1C(=O)NNC(=S)Nc1ccc(F)cc1 | 44.6% (inactive)
Clc1ccc(I)c2ccccc12 | 107% (inactive)
COc1cc2c(c(OC)c1OC)-c1ccc(OC)c(=O)cc1[C@@H](NC(=O)CCl)CC2 | -5.69% (active)
O=C(Nc1ccc(F)cc1F)c1cc(Br)ccc1O | -19.6% (active)
O=C1/C(=C/c2ccc(F)cc2)COc2ccc(O)cc21 | 86.4% (inactive)
Cc1c(O)nc(N)[nH]c1=O | 105% (inactive)
COc1ccc(S(=O)(=O)Nc2cc(/C=C\c3cc(OC)c(OC)c(OC)c3)cc(OC)c2OC)cc1OC | 25.5% (inactive)
O=C(NCCNC(=O)Oc1cccc2ccccc12)Oc1cccc2ccccc12 | 103% (inactive)
COc1cccc(CNCCN2C(=O)c3ccc4c5c(ccc(c35)C2=O)C(=O)N(CCNCc2cccc(OC)c2)C4=O)c1 | 89.9% (inactive)
COc1ccc(CNCCN2C(=O)c3ccc4c5c(ccc(c35)C2=O)C(=O)N(CCNCc2ccc(OC)cc2)C4=O)cc1 | -94.3% (active)
NC(=O)NCC1CCCCC1 | 98% (inactive)
COc1ccc(NCc2cn(-c3ccc(C(=O)O)cc3)nc2-c2ccc(C(=O)O)cc2)cc1C(F)(F)F | 98.6% (inactive)
C#CCOc1cccc(-c2ncc3cc(NC(=O)CCl)ccc3n2)c1 | -60.6% (active)
CCNC(=O)Oc1ccc(/C(=C(/C)c2ccccc2)c2ccc(OCCN3CCCC3)cc2)cc1 | 80.3% (inactive)
Cc1c(C(=N)C(C#N)C#N)c(=N)oc2c1ccc1ccccc12 | 54.5% (inactive)
COc1cccc(C(=O)OCC(O)C(=O)NC23CC4CC(CC(C4)C2)C3)c1 (stereo not given) | 88% (inactive)
O=C(Cc1cccc2ccccc12)N/N=C/c1ccc2c(c1)CCC2 | 72.3% (inactive)

SMILES | growth
COc1ccc(/C(=N/O)c2cc(OC)c(OC)c(OC)c2)c(OC)c1N | 27.8% (inactive)
Cc1[nH]c(C(=O)Nc2ccc(C(N)=O)cc2NC(C)C)c(Cl)c1Cl | 83.7% (inactive)
Clc1ccc(Cc2nnc3sc(-c4cccnc4)nn23)cc1 | 94.2% (inactive)
C=C1c2c(C)nn(-c3ccc(N)cc3)c2N(C)C23CC1C1(C)c4c(C)nn(-c5ccc(N)cc5)c4N(C)C(C)(CC12)C3 (stereo not given) | 59.5% (inactive)
CN1CCN(c2ccc(/C=C/C(=O)c3ccc(O)cc3)cc2)CC1 | 89.5% (inactive)
NNC(=O)c1nc2ccccc2[nH]1 | 126% (inactive)
N#Cc1cccc(NC(=O)c2oc3ccccc3c2-c2cnn(-c3ccccc3)c2)c1 | 66.6% [50 µM] (inactive)
O=C1C2=C(C(=O)c3c(O)ccc(O)c31)N(c1cccnc1)Cc1ccccc1O2 | -6.39% (active)
O=c1[nH]c2ccccc2cc1-c1nc2ccncc2[nH]1 | 75% (inactive)
CCCCCCCCSc1ncnc2c1ncn2CO | 11.9% (inactive)
COc1ccc(NC(=O)C2c3ccccc3C(=O)N(CC(C)C)C2c2cccs2)cc1 (stereo not given) | 82.3% (inactive)
N#CCCN=Nc1c(O)[nH]c2ccc(F)cc12 | 98.9% (inactive)
CC/C=C1/C(=O)C=C[C@@H]1C/C=C\CCCC(=O)OC | 77.6% (inactive)
FC(F)(F)Oc1cccc(-c2cc(NCCCCCCNc3cc(-c4cccc(OC(F)(F)F)c4)nc4ccc(N5CCCC5)cc34)c3cc(N4CCCC4)ccc3n2)c1 | -68.1% (active)
O=C(/C(Cl)=N/O)c1ccc(-c2ccccc2)cc1 | 104% (inactive)
C=CCOc1ccc2c(c1)CC[C@@H]1[C@@H]2CC[C@]2(C)C(=O)/C(=N/O)C[C@@H]12 | 60.8% (inactive)
COc1cc(/C=C/c2nc(Nc3ccc(S(=O)(=O)Nc4cc(C)on4)cc3)c3ccccc3n2)ccc1O | -7.09% (active)
Oc1c(I)cc(I)cc1CNCCN(Cc1ccccn1)Cc1ccccn1 | -61.2% (active)
Clc1ccc(C2=NN=C3C(Cc4ccccc4)=Nc4ccccc4N3C2)cc1 | 84.7% (inactive)
CCOC(=O)CCC(=O)O[C@H]1[C@H](O[C@@H]2[C@@H](C)[C@H](O[C@H]3C[C@@](C)(OC)[C@@H](O)[C@H](C)O3)[C@@H](C)C(=O)O[C@H](CC)[C@@](C)(O)[C@H](O)[C@@H](C)C(=O)[C@H](C)C[C@@]2(C)O)O[C@H](C)C[C@@H]1N(C)C | 109% (inactive)
